In all, about 68,000 compounds went through this assay and about 2,700 (4%) showed an effect of 50% or more. The sample as a whole holds a higher share of strong results than the screen did.

The assay has as its system Plasmodium berghei. As to the kind of experiment: Screen against P. berghei liver stage (PbLuc), transformed with Luciferase, at 2uM. Format: functional, HepG2. The note with it: tested at 2 uM.
`Cc1noc(C(C)Nc2ccc3c(c2)CCC3)n1` (stereo not given): the INHIBITION was determined as -46.99%.

Turning to `CCCc1nnsc1C(=O)N1CCCC1(C)C(=O)N1CCOCC1` (stereo not given), the INHIBITION was determined as 5.76%.

`Cn1c(C(=O)N2CC[C@@]3(O)CCCC[C@H]3C2)cc2ccccc21`: the INHIBITION is reported as 5.04%.

As for `COc1cccc(CN(Cc2ccco2)Cc2[nH]cnc2C)c1`, the INHIBITION is listed as 28.07%.

As to `O=c1cccnn1CC1CN(Cc2ccsc2)Cc2nccn2C1` (stereo not given), the INHIBITION is listed as -0.51%.

`CC(C)n1nc(CN2CCOCC2)c2c1CN(Cc1ccsc1)C2`: the INHIBITION worked out at 72.91%.

As to `CC(Cn1cccn1)NC(=O)NCc1cccnc1` (stereo not given), the INHIBITION is on record as 61.3%.

As to `Fc1ccc(CN2CCCC3(COCCN(Cc4c[nH]nn4)C3)C2)cc1` (stereo not given), the INHIBITION came to 23.81%.

As for `CC(Cn1cccn1)NCc1nc(-c2cccc(Cl)c2)no1` (stereo not given), the INHIBITION is on record as 73.05%.

Turning to `O=C(COCc1ccccc1)Nc1ccccn1`, the INHIBITION turned out to be 62.51%.

Take `COc1cccc(CN(C)Cc2cc(C#N)ccc2F)c1OC`: the INHIBITION is 56.49%.

As to `CC(C)NC(=O)N1CCN(CC2CC2)CC2(CNC(=O)C2)C1` (stereo not given), the INHIBITION was found to be 13.38%.

Consider `O=C1NCCN2CCN(C(=O)NCCc3ccccc3)CC12` (stereo not given), for which the INHIBITION stood at 33.48%.

For the molecule `C/N=C1\c2cc3cc(OC)ccc3n2CCN1Cc1ccccc1`, the INHIBITION was -2.66%.

Regarding `Cc1noc(C)c1CN1CCC2(CC1)NC(=O)CC2c1ccncc1` (stereo not given), the INHIBITION is listed as -12.36%.

As to `CC(C)N1[C@H](CN2CCCC2)C[C@@H]2CN(Cc3ccoc3)CC[C@@H]21`, the INHIBITION is on record as 1.92%.

With `Cc1nc(CNc2nc3c(s2)c(C)nn3C)cs1`, the INHIBITION is given as 38.49%.

Consider `O=C(CC1Cn2ncnc2NC1=O)Nc1cccc(C(F)(F)F)c1` (stereo not given), for which the INHIBITION is given as 0%.

On to `CC(C)(C)C1CCC(O)(CNC(=O)CCS(C)(=O)=O)CC1` (stereo not given), for which the INHIBITION amounted to -16.28%.

On to `O=C(NCC1CC1)C1CN(Cc2ccncc2)Cc2ccnn2C1` (stereo not given), for which the INHIBITION was 7.55%.

As to `CCc1nc(CCNS(=O)(=O)c2cccc(C(=O)N(C)CC)c2)cs1`, the INHIBITION was 34.18%.

Consider `NC(=O)c1cc(C2CCCN(CCc3ccccn3)C2)n[nH]1` (stereo not given), for which the INHIBITION is listed as 58.53%.

`CCN1C(=O)C(c2ccccc2)CC12CCN(c1ncccn1)CC2` (stereo not given): the INHIBITION is recorded as 30.4%.

Consider `Cc1cc(Br)cnc1NCCN1CCC(N(C)C)CC1`, for which the INHIBITION stood at 64.9%.

In the case of `O=C(CCc1cc(Cl)no1)N1CCC(c2cc3ncccc3cn2)CC1`, the INHIBITION is 15.72%.

In the case of `CC(C)OCC(=O)N1CCCN(Cc2ccc(C#N)cc2)CC1`, the INHIBITION is reported as 2.08%.

Turning to `O=C1CCSCC(C(=O)N2CCCC2)N1` (stereo not given), the INHIBITION is 19.35%.

Turning to `CC1=Nc2c(c(=O)[nH]n2C(C)C)C(c2ccc(F)c(F)c2)S1` (stereo not given), the INHIBITION is given as -52.59%.

For the molecule `CCS(=O)(=O)N1CCC(c2cc3n(n2)[C@@H](C(F)(F)F)C[C@@H](C)N3)CC1`, the INHIBITION was determined as -22.38%.

As for `CCOc1ccc(Cl)c(C(=O)N(C)C)n1`, the INHIBITION is -23.4%.

Consider `CCc1noc(C2CCN(C(=O)CCn3nc(C)cc3C)CC2)n1`, for which the INHIBITION is given as 12.3%.

With `O=c1[nH]c(-c2ccccc2F)nc2c1CCNC2`, the INHIBITION was 1.4%.

On to `Cc1ccc(N2CCN(C3CCc4ccccc4C3)CC2)nn1` (stereo not given), for which the INHIBITION came out at 30.66%.

In the case of `Cc1nnsc1C(=O)N1CCN(CC2CC2)[C@@H]2CS(=O)(=O)C[C@@H]21`, the INHIBITION amounted to 0.54%.

In the case of `COc1cccc(CC(=O)N2CCc3ncnc(NCCO)c3CC2)c1`, the INHIBITION turned out to be 52.98%.

The record behind these values is ChEMBL document CHEMBL4513216, “Probing the Open Global Health Chemical Diversity Library for Multistage-Active Starting Points for Next-Generation Antimalarials” (ACS Infect Dis, 2020).
